These results are taken from PubChem BioAssay.

For assay [1], the system named is Plasmodium falciparum Sir2 (PF13_0152, Sir2A). In words: Plasmodium falciparum Sir2A binding compounds – biochemical, small-molecule microarray, 635 nm fluorescence, primary screen (AID 1098).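 Also: score merges spot fluorescence intensity with its signal-to-noise ratio.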 As to conditions: fluorescence 635 nm, higher = more signal.
Assay [2] can be described thus: probe aDKK1 binding to arrayed compounds – biochemical, biotinylated probe, 635/667 nm fluorescence, primary screen (AID 1099).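 Also: score merges 667nm spot fluorescence with signal to noise across triplicate slides.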 The following applies: small-molecule microarray, higher = more signal.
The nature of assay [3]: probe aCHRDL2 binding to arrayed compounds – biochemical, biotinylated probe, 635/667 nm fluorescence, primary screen (AID 1100). As to conditions: small-molecule microarray, higher = more signal.
Assay [4] in a line: change in splice reporter luminescence, either direction, cell-based, HEK293, spliceosome inhibition project, primary screen (AID 1101).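 Also: HEK293 cells carrying a splicing-competent luciferase reporter gene; test concentration not given here.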 As to conditions: HEK293 splicing luciferase reporter, 24 h, higher = more signal, called active from +8 up or from −8 down. A general note: In a reporter assay the amount or activity of a reporter protein is the signal.
The target in assay [5] is Fibroblast growth factor 10 (Homo sapiens) (UniProt O15520). In words: compounds binding fibroblast growth factor 10 – biochemical, small-molecule microarray, 635 nm fluorescence, primary screen (AID 1102). As to conditions: FGF10 binding, fluorescence 635 nm, higher = more signal.
For assay [6], the system named is glycogen synthase kinase-3 (GSK3A per assay name; protocol says GSK3B). Nature of the assay: compounds binding glycogen synthase kinase-3 – biochemical, small-molecule microarray, 635 nm fluorescence, GSK3A, primary screen (AID 1103). Also: the record names both GSK3A and GSK3B. As to conditions: fluorescence 635 nm, higher = more signal.
For assay [7], the target named is Epidermal growth factor receptor (Homo sapiens) (UniProt P00533). In words: compounds binding epidermal growth factor receptor – biochemical, small-molecule microarray, 635 nm fluorescence, primary screen (AID 1104).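 Also: score merges 667 nm emission intensity with spot signal to noise over triplicate slides.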 As to conditions: EGFR binding, higher = more signal.
The target of assay [8] is Follistatin-related protein 3 (Homo sapiens) (UniProt O95633). In words: compounds binding follistatin-related protein 3 – biochemical, small-molecule microarray, 635 nm fluorescence, primary screen (AID 1105).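 Also: score merges emission near 667 nm and signal to noise per printed spot across three slides.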 As to conditions: FSTL3 binding, higher = more signal.
The target of assay [9] is Dickkopf-related protein 1 (Homo sapiens) (UniProt O94907). In words: small molecules binding DKK1 protein – biochemical, small-molecule microarray, 635 nm fluorescence scan, primary screen (AID 1106).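 Also: score merges emission near 667 nm with signal to noise over three replicate slides.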 As to conditions: higher = more signal.
The subject of assay [10] is Inhibin beta A chain (activin A). In words: small molecules binding activin A – biochemical, small-molecule microarray, 635 nm fluorescence scan, primary screen (AID 1107).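 Also: mouse activin A protein probed at 4.33 µg/mL on printed slides; score merges bound-protein fluorescence near 667 nm with spot signal-to-noise.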 As to conditions: INHBA, higher = more signal.
Assay [11] concerns Human papillomavirus type 1a protein E7 (residues 44-93). In words: small molecules binding HPV E7 44-93 – biochemical, small-molecule microarray, residues 44-93, 635 nm fluorescence, primary screen (AID 1108).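 Also: E7 fragment applied at 1 µg/mL in TBST for 1 h at 4 C; score combines spot fluorescence with its signal to noise ratio.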 As to conditions: fluorescence 635 nm, higher = more signal.
A short description of assay [12]: hepatitis C replication reporter changes, two-sided – Huh7 cells, luciferase reporter, HCV replication inhibitor project, primary screen (AID 1109).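 Also: huh7 hepatoma cells harbouring a luciferase neomycin HCV replicon reporter; luciferase luminescence as measure of HCV replicon replication; test concentration not given here.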 As to conditions: Huh7 HCV replicon luciferase reporter, 48 h; higher = more signal.
The target in assay [13] is Left-right determination factor 2 (Homo sapiens) (UniProt O00292). In words: small molecules binding LEFTY2 protein – biochemical, small-molecule microarray, 635 nm fluorescence scan, primary screen (AID 1110). The following applies: higher = more signal.
Assay [14] has as its target Calmodulin-1 (Homo sapiens) (UniProt P0DP23). Nature of the assay: small molecules binding calmodulin-1 with EGTA – biochemical, small-molecule microarray, Cy5-labelled CALM1, profiling panel (AID 1111).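 Also: labelled calmodulin applied in Tris saline Tween buffer holding calcium plus EGTA and DTT.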 The following applies: Cy5-CALM1 binding fluorescence, higher = more signal.
For assay [15] the target is unchanged. In words: small molecules binding Ca-loaded calmodulin-1 – biochemical, small-molecule microarray, Cy5-labelled CALM1, plus calcium, artefact control for SMM control-protein annotation, profiling panel (AID 1112).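 Also: score merges spot fluorescence with signal to noise from triplicate slides.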 As to conditions: Cy5-CALM1 binding fluorescence, higher = more signal.
A short description of assay [16]: probe aWnt5a binding to arrayed compounds – biochemical, biotinylated probe, 635/667 nm fluorescence, primary screen (AID 1113).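 Also: score merges 667 nm fluorescence intensity with signal-to-noise per printed feature.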 The following applies: small-molecule microarray, higher = more signal.
Assay [17] is described as follows: probe aShh binding to arrayed compounds – biochemical, biotinylated probe, 635/667 nm fluorescence, primary screen (AID 1114).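 Also: probe is biotin-labelled aShh protein from a stem cell growth factor screen; measures binding of labelled protein to compounds printed on the slide; score merges feature fluorescence at 667 nm with signal-to-noise.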 The following applies: small-molecule microarray, higher = more signal.
A short description of assay [18]: probe aNog binding to arrayed compounds – biochemical, biotinylated probe, 635/667 nm fluorescence, primary screen (AID 1115).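 Also: probe is biotinylated aNog protein used at 0.15 µg/mL for 1 h at 4 C; z-score combines 667 nm fluorescence of each spot with its signal to noise.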 As to conditions: small-molecule microarray, higher = more signal.
In assay [19] the target is Torsin-1A-interacting protein 1 (Homo sapiens) (UniProt Q5JTV8). In words: compound microarray binding of lysate hLAP1 – cell lysate, small-molecule microarray, COS7 lysate, 635/667 nm fluorescence, primary screen (AID 1116). As to conditions: 635 nm fluorescence, higher = more signal.
In assay [20] the target is Alpha-bungarotoxin (Bungarus multicinctus) (UniProt P60615). In words: compounds binding labelled alpha-BTX control protein – biochemical, small-molecule microarray, Alexa647 label, 635/667 nm fluorescence, artefact control for SMM control protein annotation, profiling panel (AID 1117). As to conditions: alpha-BTX-A647 binding fluorescence, higher = more signal.

The source made the active and inactive calls.

Follistatin-related protein 3 (Homo sapiens), sequence (O95633 whole entry, looked up): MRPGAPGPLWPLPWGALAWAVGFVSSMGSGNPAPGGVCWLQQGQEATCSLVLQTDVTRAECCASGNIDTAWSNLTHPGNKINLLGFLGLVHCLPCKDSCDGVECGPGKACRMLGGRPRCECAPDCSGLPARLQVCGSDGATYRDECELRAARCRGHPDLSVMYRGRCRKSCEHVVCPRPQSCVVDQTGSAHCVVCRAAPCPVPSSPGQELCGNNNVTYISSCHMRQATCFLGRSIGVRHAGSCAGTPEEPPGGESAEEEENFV
Fibroblast growth factor 10 (Homo sapiens), sequence (O15520 whole entry, looked up): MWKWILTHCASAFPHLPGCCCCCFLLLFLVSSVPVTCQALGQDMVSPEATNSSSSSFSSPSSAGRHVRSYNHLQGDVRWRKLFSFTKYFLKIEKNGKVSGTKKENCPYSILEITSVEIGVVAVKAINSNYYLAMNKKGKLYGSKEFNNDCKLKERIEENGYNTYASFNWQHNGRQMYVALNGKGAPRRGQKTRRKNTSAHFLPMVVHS
Torsin-1A-interacting protein 1 (Homo sapiens), sequence (Q5JTV8 whole entry, looked up): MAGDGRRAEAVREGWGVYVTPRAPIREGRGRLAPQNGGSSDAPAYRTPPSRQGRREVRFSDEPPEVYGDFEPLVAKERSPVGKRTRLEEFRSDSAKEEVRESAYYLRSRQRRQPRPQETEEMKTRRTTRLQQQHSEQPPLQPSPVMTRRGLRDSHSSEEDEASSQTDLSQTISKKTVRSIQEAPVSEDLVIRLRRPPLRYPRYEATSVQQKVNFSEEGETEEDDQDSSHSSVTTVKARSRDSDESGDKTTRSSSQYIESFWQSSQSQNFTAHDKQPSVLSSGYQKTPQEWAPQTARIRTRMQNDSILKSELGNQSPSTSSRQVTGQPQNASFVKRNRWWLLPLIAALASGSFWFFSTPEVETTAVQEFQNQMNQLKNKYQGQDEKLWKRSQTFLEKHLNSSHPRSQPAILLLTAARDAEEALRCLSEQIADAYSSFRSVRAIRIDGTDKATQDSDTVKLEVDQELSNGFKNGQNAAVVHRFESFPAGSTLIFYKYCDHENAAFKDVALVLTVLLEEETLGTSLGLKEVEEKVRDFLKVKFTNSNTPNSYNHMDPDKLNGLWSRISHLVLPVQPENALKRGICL
Alpha-bungarotoxin (Bungarus multicinctus), sequence (P60615 whole entry, looked up): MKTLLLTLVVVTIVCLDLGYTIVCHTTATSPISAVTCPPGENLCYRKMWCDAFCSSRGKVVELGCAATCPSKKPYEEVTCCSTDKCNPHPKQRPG
Dickkopf-related protein 1 (Homo sapiens), sequence (O94907 whole entry, looked up): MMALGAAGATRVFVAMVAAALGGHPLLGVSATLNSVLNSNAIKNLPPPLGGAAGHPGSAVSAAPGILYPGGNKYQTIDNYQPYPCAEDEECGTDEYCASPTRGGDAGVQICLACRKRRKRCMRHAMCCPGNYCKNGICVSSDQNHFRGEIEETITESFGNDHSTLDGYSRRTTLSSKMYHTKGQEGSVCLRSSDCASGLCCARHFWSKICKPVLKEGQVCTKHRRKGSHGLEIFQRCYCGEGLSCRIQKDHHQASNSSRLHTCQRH
Left-right determination factor 2 (Homo sapiens), sequence (O00292 whole entry, looked up): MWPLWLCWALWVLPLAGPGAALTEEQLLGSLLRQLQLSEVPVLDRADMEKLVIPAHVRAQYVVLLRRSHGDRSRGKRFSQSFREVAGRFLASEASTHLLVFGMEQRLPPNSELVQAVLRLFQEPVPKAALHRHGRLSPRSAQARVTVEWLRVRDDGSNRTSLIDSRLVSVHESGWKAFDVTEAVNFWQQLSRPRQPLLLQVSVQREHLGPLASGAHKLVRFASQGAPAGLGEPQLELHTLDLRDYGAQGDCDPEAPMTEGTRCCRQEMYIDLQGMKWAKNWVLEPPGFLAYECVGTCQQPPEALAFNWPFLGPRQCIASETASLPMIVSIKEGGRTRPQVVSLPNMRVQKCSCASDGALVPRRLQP
Epidermal growth factor receptor (Homo sapiens), sequence (P00533 whole entry, looked up): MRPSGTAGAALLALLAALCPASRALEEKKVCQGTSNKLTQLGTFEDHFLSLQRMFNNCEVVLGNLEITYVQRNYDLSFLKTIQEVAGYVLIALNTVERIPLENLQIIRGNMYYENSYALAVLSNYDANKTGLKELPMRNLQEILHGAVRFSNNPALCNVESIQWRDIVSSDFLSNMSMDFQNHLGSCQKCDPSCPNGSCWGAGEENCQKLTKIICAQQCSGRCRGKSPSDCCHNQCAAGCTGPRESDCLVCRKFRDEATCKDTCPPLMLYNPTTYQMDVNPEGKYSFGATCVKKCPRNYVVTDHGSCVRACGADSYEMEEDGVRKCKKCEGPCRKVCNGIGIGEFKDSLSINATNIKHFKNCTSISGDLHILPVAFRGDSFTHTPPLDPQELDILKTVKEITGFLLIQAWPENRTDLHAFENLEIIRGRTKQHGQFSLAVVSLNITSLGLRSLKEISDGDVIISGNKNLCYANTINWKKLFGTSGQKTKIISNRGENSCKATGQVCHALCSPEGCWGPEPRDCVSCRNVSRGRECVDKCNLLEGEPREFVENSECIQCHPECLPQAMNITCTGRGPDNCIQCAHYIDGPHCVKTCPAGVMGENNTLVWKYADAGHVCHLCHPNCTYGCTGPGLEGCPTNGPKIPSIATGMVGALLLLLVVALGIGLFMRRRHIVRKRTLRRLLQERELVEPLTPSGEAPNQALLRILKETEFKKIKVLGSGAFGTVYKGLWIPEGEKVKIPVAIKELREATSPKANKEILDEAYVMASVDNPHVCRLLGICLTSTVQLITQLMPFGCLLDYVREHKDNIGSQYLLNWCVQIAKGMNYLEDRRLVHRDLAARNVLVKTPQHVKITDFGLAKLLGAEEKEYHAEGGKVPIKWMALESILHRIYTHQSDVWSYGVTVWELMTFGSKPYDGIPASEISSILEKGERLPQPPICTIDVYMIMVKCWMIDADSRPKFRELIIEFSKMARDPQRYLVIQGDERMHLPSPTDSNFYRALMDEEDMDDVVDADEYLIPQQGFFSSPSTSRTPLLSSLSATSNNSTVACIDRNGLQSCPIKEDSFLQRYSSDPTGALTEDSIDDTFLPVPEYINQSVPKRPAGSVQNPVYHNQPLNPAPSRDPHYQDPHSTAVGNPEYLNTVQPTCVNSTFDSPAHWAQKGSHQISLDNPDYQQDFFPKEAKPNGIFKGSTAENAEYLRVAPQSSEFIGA

In the case of `COCCCNC(=O)[C@@]1(Cc2ccccc2CN=[N+]=[N-])COC(c2ccc(OCCCO)cc2)=N1`, the composite z-score in [1] was 1.59; in assay [2] it was 1.28; in assay [3], 1.39; in assay [5], 1.38; in assay [6] it was 0.266; in assay [7], -0.474. Moreover, the composite z-score was -0.0087 in assay [8]; -1.58 in [9]; 0.731 in [10]; 0.989 in assay [11]; -0.645 in assay [13]; 1.78 in [14]. In addition, the composite z-score in assay [15] was 0.96; in assay [16] it was 0.299; in [17] it was 0.454; in [18], 1.75; in assay [19] it was 2.45; in [20], 0.911. In addition, the z-score in [4] is -0.807 (inactive); in assay [12], -1.97.
As for `C[N+](C)(C)CCCC[C@@H]1NC(=O)[C@@H]2C[C@H](C(=O)NCCCCCNC(=O)CS)[C@H](c3ccc(O)cc3)N2C1=O`, the composite z-score was 1.3 in assay [1]; -0.0611 in assay [2]; 0.346 in assay [3]; 0.0481 in [5]; -0.638 in assay [6]; -0.849 in assay [7]. The composite z-score in assay [8] is 0.0788; in assay [9], 0.171; in assay [10] it was 0.57; in assay [11] it was -0.643; in [13], -0.739; in [14] it was 0.21. Also, the composite z-score in assay [15] is 0.669; in assay [16], -0.191; in assay [17], 0.138; in [18], 0.208; in assay [19], 2.19; in assay [20], 1.12. In addition, the z-score was 4.12 (inactive) in [4] and -0.0298 in assay [12].
Turning to `O=C(NCc1ccccc1)[C@@H]1c2ccccc2C(=O)N(Cc2ccccc2Cl)[C@H]1c1ccc(CO)cc1`, the composite z-score in assay [1] came out at 0.447; in assay [2], 1; in assay [3], 1.01; in assay [5], 0.814; in assay [6], 1.32; in assay [7] it was 0.183. The composite z-score in assay [8] is 1.42; in assay [9] it was 0.909; in assay [10], 0.791; in assay [11] it was 1.05; in assay [13], 0.671; in [14], -0.23. Moreover, the composite z-score came to 0.0368 in [15]; 0.0297 in [16]; 0.123 in assay [17]; 0.522 in [18]; 1.21 in assay [19]; 1.67 in assay [20]. The z-score in assay [4] is -1.05 (inactive); in assay [12], -0.267.
With `COC(=O)c1c2oc(c1C(=O)OC)C(=O)N[C@@H](C(C)C)Cn1nncc1C1(CCCCC1)NC(=O)N[C@H](CO)CC2`, the composite z-score was 1.54 in assay [1]; -0.212 in [2]; 0.0273 in assay [3]; -0.0613 in assay [5]; -0.96 in [6]; -0.193 in assay [7]. The composite z-score in [8] was -0.232; in [9], -0.074; in [10], 0.31; in [11], -0.683; in [13], -0.0834; in [14], 0.401. Also, the composite z-score in assay [15] was -0.102; in assay [16], -0.148; in [17], 0.0899; in assay [18], -0.0207; in assay [19], 0.368; in assay [20] it was 1.29. In addition, the z-score in assay [4] was -1.44 (inactive); in [12] it was 0.862.
As for `C=CCNC(=O)[C@H]1[C@@H]2C(=O)O[C@@H](c3ccccc3)[C@@H](c3ccccc3)N2[C@@H](c2ccc(OCCO)cc2)[C@]12C(=O)Nc1ccc(C#CCCO)cc12`, the composite z-score in assay [1] was 1.36; in assay [2], 0.299; in assay [3], 0.797; in assay [5], 0.241; in [6], -0.145; in [7], -0.105. Further, the composite z-score in assay [8] was 0.359; in assay [9] it was -0.059; in assay [10] it was 0.629; in assay [11], 0.699; in assay [13] it was -0.0631; in [14], 0.0076. The composite z-score was 0.295 in [15]; -0.175 in assay [16]; -0.0769 in [17]; 0.332 in assay [18]; 1.42 in [19]; 1.9 in assay [20]. The figures for the z-score in assay [4] and in [12] were -1.26 (inactive) and -0.735, respectively.
